ST2 inh – inhibitors of human ST2 (IL1RL1) binding to IL-33; Q01638; AlphaLISA ST2-Fc/biotin-IL-33 interaction, 1 h; inhibition, % for hits at 17 µM; 78,000 compounds, 2.3% hits; in the data active = inhibition above about 30%
Target sequence (Q01638 whole entry, looked up): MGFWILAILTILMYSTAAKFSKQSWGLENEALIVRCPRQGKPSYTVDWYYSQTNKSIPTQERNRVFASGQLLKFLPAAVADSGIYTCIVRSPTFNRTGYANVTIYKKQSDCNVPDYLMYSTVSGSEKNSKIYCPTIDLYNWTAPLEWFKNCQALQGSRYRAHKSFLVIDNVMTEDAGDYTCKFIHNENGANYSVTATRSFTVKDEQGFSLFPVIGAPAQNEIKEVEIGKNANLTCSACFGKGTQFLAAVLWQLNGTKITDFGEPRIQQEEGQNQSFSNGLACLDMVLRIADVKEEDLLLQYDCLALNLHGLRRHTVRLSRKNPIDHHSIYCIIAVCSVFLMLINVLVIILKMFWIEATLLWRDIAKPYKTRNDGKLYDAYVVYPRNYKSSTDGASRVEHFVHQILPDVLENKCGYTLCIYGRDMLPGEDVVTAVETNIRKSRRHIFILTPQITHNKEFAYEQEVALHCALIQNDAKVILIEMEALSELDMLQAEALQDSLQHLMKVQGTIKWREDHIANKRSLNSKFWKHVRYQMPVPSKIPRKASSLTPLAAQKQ
Numbers without * were called inactive; i = inactive; ! = not active in a repeat. The sample as a whole holds a higher share of hits than the screen did.

SMILES	ST2 inh
Cc1cccc(OCCCN2CCCC2)c1	i
CCOc1c(O)ccc(/C=C2\C(=O)Nc3ccc(Br)cc32)c1[N+](=O)[O-]	i
CCNC(=O)c1cccc(-c2ccnc3c2ccn3C)c1	i
Cc1cc(C(=O)Nc2sc3c(c2C(N)=O)CCC(C)C3)ccc1[N+](=O)[O-] (centres undefined)	i
COCCOC(=O)C1=C(C)NC(=O)NC1c1ccccc1O (centres undefined)	i
Cc1cccc(C2=N/C(=C\c3ccccc3)C(=O)O2)c1	46%*
O=C(CCN1C(=O)c2ccccc2C1=O)N1CCCCCC1	i
COc1cccc(/C=C2/C(=O)NN(c3ccccc3)C2=O)c1OC	i
Cc1cc(C)c2[nH]c(C(=O)NCc3nnc4n3CCCCC4)c(C)c2c1	i
CCN(CC)Cc1cnc2c(C(=O)Nc3ccc4c(c3)OCCO4)cnn2c1	i
O=[N+]([O-])c1ccccc1CN1C[C@H](O)C[C@H]1c1nc(Cc2ccc(F)cc2Cl)no1	i
CS(=O)(=O)c1ccc(CN2C[C@H](O)C[C@H]2c2nc(-c3ccc(C(F)(F)F)cc3)no2)cc1	i
Cc1ccc2nc(-c3ccccn3)c(Nc3ccc4c(c3)OCO4)n2c1	32%*
Cn1cc(C(=O)NCc2ccc3c(c2)OCO3)c2c3ccccc3n(C)c2c1=O	i
COc1cccc(OCCn2c(C(F)(F)F)nc3ccccc32)c1	i
COc1ccc(/C=c2\sc3n(c2=O)CN(c2ccc(C(C)=O)cc2)CN=3)cc1	i
Cn1c(=O)c2c(nc(N3CCN(c4ccccn4)CC3)n2Cc2ccccc2F)n(C)c1=O	i
CC(NC(=O)c1ccccc1[N+](=O)[O-])c1ccccc1 (centres undefined)	i
OCCn1c(-c2ccc(I)cc2)csc1=Nc1ccccc1	42%*
O=C(c1ccc([N+](=O)[O-])cc1)c1ccc(Cl)c(Cl)c1	58%*
CC(=O)Nc1ccc(OCC(=O)Nc2c(C)cccc2C)cc1	i
CCOc1ccc(C2C(C(=O)c3cccs3)=C(O)C(=O)N2CCCN2CCOCC2)cc1 (centres undefined)	i
COc1cccc(-n2c(=O)[nH]c3sc(C)c(C)c3c2=O)c1	i
CC(C)Cn1nc(C(=O)N2CCOCC2)c2c1CCC(NCc1ccc(F)cc1)C2 (centres undefined)	i
CCn1cnc2cc(NCc3ccccc3OC)ccc21	i
SMILES	ST2 inh
CC1CN(Cc2nc3c(c(=O)[nH]c(=O)n3C)n2Cc2ccccc2Cl)CC(C)O1 (centres undefined)	i
COc1cccc(/C=C2\N=C(SC)SC2=O)c1OCc1ccccc1	40%*
COc1cc(/C=C/c2ccc3cccc(O)c3n2)cc(Cl)c1OC	34%*
CCCCNC(=O)CN1C(=O)/C(=C/c2ccccc2F)Sc2ccccc21	i
O=C(CSc1nc2ccccc2s1)c1ccccc1[N+](=O)[O-]	33%*
O=C(Nc1ccccc1)N1C[C@@H]2C[C@H](C1)c1ccc(-c3ccc(OC(F)(F)F)cc3)c(=O)n1C2	33%*
COc1ccc(C(=O)N[C@H]2CC[C@]3(C)CCC([C@H](C)C(=O)N(C)Cc4cccnc4)[C@H](O)[C@H]3[C@@H]2C)cc1 (some centres undefined)	53%*
COc1ccc(Nc2cc(C)nc(N3CCN(S(=O)(=O)c4ccc(OC)cc4)CC3)n2)cc1	i
CCc1nc(N2CCC(C)CC2)c(C#N)c2c1COC(C)(C)C2	i
Cc1nn(S(=O)(=O)c2ccccc2)c(C)c1Sc1ccc([N+](=O)[O-])cc1	i
Cn1cnc2cc(NCc3ccccc3Cl)ccc21	i
C=CCOc1ccc(C2C(C(=O)OC)=C(C)N=C3SCCC(=O)N32)cc1OC (centres undefined)	i
Cc1ccccc1Cn1cc(S(=O)(=O)CC(=O)N2CCc3ccccc32)c2ccccc21	i
Cc1ccc(N2C(=O)C(N3C(=O)c4cccc([N+](=O)[O-])c4C3=O)C2c2cccs2)cc1F (centres undefined)	32%*
Cc1ccc(C(=O)Nc2nnc(CCS(=O)(=O)c3ccc(Cl)cc3)s2)cc1	i
Cc1ccc(/C=C2\N=C(c3ccccc3C)OC2=O)o1	65%*
C[C@]12CC[C@@H]3c4ccc(O)cc4CC[C@H]3[C@@H]1CCC2=O	i
COc1ccc(Cl)cc1C(=O)Oc1cccc2cccnc12	i
COc1cc(Br)cc(/C=C2/NC(=O)NC2=O)c1O	i
CC1=NN(c2ccccc2)C(=O)C1C(c1cccc(Cl)c1)C(C#N)C#N (centres undefined)	62%*
Cc1ccc(S(=O)(=O)CCCCS(=O)(=O)c2ccc(C)cc2)cc1	i
Cc1ccc(SC(C)C(=O)NCc2cnn3ccccc23)cc1 (centres undefined)	i
CN(CCCNC(=O)C1CCN(c2ccc(-c3cccs3)nn2)CC1)Cc1ccccc1	i
COc1ccc(OC)c(NC(=O)c2ccccc2Br)c1	i
C[C@H]1[C@@H]2[C@H]3OC(=O)[C@@H](C)[C@@H]3CC[C@@]2(C)CC[C@@H]1NC(=O)C1CC1	i
O=C(CN1C(=O)/C(=C\c2ccc(Cl)cc2)Sc2ccccc21)NC1CCCC1	i
COc1ccccc1/C=C/C1=NC(=C\C(Cl)=C\c2ccccc2)/C(=O)O1	i
CC1OC(O[C@H]2CC[C@@]3(C)C(CC[C@]4(C)C3CC=C3C5CC(C)(C)CC[C@]5(C(=O)OC5OC(CO)C(OC6OCC(O)C(O)C6O)C(O)C5O)CC[C@]34C)C2(C)C)C(O)C(O)C1OC1OC(CO)C(O)C(OC2OC(CO)C(O)C(O)C2O)C1O (some centres undefined)	i

High-throughput results: PubChem BioAssay, Paczesny and Yang Labs, IUPUI and University of Michigan
